Records with an inconclusive call do not appear. Calls of active or inactive are those of the source. Unless noted, calls follow the shape of the dose curve; as a rule, active = well fitted curve in the direction sought with a large enough effect in the repeat runs; inconclusive = weak or mixed curves; inactive = no such curve, though single readings can be large; an effect the other way counts as inactive or inconclusive.
Columns and labels:
[1] = qHTS assay to identify small molecule agonists of the peroxisome proliferator-activated receptor delta (PPARd) signaling pathway - cell viability counter screen (AID 743211); also: % is scaled to controls: 0 for no effect and ±100 for the full control effect; nearly all actives have a fitted effect of over 55% in size
Procedure, shortened: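 Read-out: CellTiter-Glo luminescence, 30 min RT, measured in the same wells as the beta-lactamase reporter. Cells: GeneBLAzer PPAR delta UAS-bla HEK293H, 3000 cells/well, compound exposure 17 h at 37C.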

[2] = target: Peroxisome proliferator-activated receptor delta (Homo sapiens) (UniProt Q03181); test: qHTS assay to identify small molecule agonists of the peroxisome proliferator-activated receptor delta (PPARd) signaling pathway (AID 743212; calls by dose curve; also: % is scaled to controls: 0 for no effect and ±100 for the full control effect)
Sequence of Peroxisome proliferator-activated receptor delta (Homo sapiens) (Q03181 whole entry, looked up): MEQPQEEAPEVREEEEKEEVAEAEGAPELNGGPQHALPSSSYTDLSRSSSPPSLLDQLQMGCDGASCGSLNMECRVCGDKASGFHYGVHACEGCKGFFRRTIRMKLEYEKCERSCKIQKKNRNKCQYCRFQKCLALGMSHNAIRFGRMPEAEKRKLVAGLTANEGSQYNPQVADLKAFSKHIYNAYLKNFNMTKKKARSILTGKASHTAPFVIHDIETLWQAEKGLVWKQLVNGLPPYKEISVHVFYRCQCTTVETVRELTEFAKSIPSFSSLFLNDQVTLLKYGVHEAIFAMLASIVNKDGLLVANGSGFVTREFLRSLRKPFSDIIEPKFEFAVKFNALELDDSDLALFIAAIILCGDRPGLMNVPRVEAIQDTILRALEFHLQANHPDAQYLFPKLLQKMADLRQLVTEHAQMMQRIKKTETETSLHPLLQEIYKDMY
Procedure, shortened: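 HEK293H PPARd-bla cells; 5 h preincubation 37 C/5% CO2; compound (DMSO) 37 C; LiveBLAzer B/G FRET substrate 2 h RT; fluorescence intensity.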

[3] = qHTS assay to identify small molecule antagonists of the peroxisome proliferator-activated receptor delta (PPARd) signaling pathway - cell viability counter screen (AID 743213); also: % is scaled to controls: 0 for no effect and ±100 for the full control effect; nearly all actives have a fitted effect of over 50% in size
Procedure, shortened: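 PPARd-bla HEK293H cells were treated with compounds plus agonist L165041 (300 nM final) for 17 h at 37 C. Viability was then read in the same wells by CellTiter-Glo luminescence after 30 min at room temperature.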

[4] = target: Peroxisome proliferator-activated receptor delta (Homo sapiens) (UniProt Q03181); test: qHTS assay to identify small molecule antagonists of the peroxisome proliferator-activated receptor delta (PPARd) signaling pathway (AID 743215; active = well fitted inhibition curve with a large enough effect in the signal ratio in the repeat runs, not every such curve was filed as active; the % refers to the signal ratio;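 also: cells stimulated with agonist L165041 at 300 nM final during compound exposure; series mostly up to about 62 µM; % is scaled to controls: 0 for no effect and ±100 for the full control effect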)
Procedure, shortened: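 PPARd UAS-bla HEK293H cells were pre-incubated 5 h at 37 C, then given test compounds in DMSO plus agonist L165041 (300 nM final). After 17 h at 37 C, beta-lactamase FRET substrate was added; fluorescence read after 2 h at room temperature.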

[5] = target: Bile acid receptor (Homo sapiens) (UniProt Q96RI1); test: qHTS assay to identify small molecule antagonists of the farnesoid-X-receptor (FXR) signaling pathway (AID 743217; active = well fitted inhibition curve with a large enough effect in the signal ratio in the repeat runs, not every such curve was filed as active; the % refers to the signal ratio; also: % is scaled to controls: 0 for no effect and ±100 for the full control effect)
Sequence of Bile acid receptor (Homo sapiens) (Q96RI1 whole entry, looked up): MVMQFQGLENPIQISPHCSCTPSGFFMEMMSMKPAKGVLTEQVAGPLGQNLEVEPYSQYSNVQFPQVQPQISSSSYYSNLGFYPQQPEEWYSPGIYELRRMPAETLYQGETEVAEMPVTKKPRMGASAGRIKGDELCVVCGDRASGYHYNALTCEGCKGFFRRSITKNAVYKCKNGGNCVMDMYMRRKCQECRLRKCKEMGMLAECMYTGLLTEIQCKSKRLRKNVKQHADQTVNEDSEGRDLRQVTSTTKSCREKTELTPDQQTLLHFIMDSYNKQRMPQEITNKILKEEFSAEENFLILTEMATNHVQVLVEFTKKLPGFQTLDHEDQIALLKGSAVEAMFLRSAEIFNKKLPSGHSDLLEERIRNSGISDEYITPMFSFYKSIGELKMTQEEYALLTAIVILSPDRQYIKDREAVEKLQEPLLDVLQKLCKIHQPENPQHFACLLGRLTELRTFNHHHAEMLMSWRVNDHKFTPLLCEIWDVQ
Procedure, shortened: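 FXR-UAS-bla HEK 293T cells pre-incubated 5 h at 37 °C, then exposed to compounds with chenodeoxycholic acid (50 uM final) for 16 h at 37 °C. Beta-lactamase reporter read by LiveBLAzer B/G FRET substrate fluorescence after 2 h at room temperature.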

[6] = qHTS assay to identify small molecule agonists of the farnesoid-X-receptor (FXR) signaling pathway - cell viability counter screen (AID 743218); also: % is scaled to controls: 0 for no effect and ±100 for the full control effect; nearly all actives have a fitted effect of over 45% in size
Procedure, shortened: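 FXR-UAS-bla HEK 293T cells, plated 5 h at 37 C, were exposed to compounds for 16 h at 37 C. CellTiter-Glo was then added to the same wells as the bla readout; luminescence read after 30 min at room temperature.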

[7] = target: Bile acid receptor (Homo sapiens) (UniProt Q96RI1); test: qHTS assay to identify small molecule agonists of the farnesoid-X-receptor (FXR) signaling pathway (AID 743220; active = well fitted activation curve with a large enough effect in the signal ratio in the repeat runs, not every such curve was filed as active; the % refers to the signal ratio; also: % is scaled to controls: 0 for no effect and ±100 for the full control effect)
Procedure, shortened: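 Beta-lactamase reporter under UAS control in GeneBLAzer FXR HEK 293T cells (5000/well) measured with LiveBLAzer FRET substrate after 2 h at room temperature. Compound exposure lasted 16 h at 37C.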

[8] = qHTS assay to identify small molecule antagonists of the farnesoid-X-receptor (FXR) signaling pathway - cell viability counter screen (AID 743221; active = well fitted cell-killing curve with a large enough effect in the repeat runs, not every such curve was filed as active; also: % is scaled to controls: 0 for no effect and ±100 for the full control effect; nearly all actives have a fitted effect of over 50% in size)
Procedure, shortened: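 HEK 293T FXR-bla cells, 5 h pre-incubation; compound + CDCA 50 uM final, 16 h, 37 C; beta-lactamase FRET read first, then CellTiter-Glo luminescence, 30 min RT.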

[9] = qHTS assay to identify small molecule agonists of the vitamin D receptor (VDR) signaling pathway - cell viability counter screen (AID 743224); also: series mostly up to about 63 µM; % is scaled to controls: 0 for no effect and ±100 for the full control effect; nearly all actives have a fitted effect of over 50% in size
Procedure, shortened: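 VDR-bla cells were preincubated 4 h at 37C/5% CO2, then exposed to compounds for 16 h. After the 2 h room-temperature bla FRET read, CellTiter-Glo was added to the same wells and luminescence read after 30 min.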

[10] = qHTS assay to identify small molecule antagonists of the vitamin D receptor (VDR) signaling pathway - cell viability counter screen (AID 743225); also: % is scaled to controls: 0 for no effect and ±100 for the full control effect; nearly all actives have a fitted effect of over 50% in size
Procedure, shortened: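 Viability counter screen run in the same wells as the beta-lactamase reporter assay: HEK 293T VDR-UAS-bla cells, 16 h compound exposure at 37C with 3 nM (final) 1-alpha,25-dihydroxyvitamin D3. CellTiter-Glo luminescence, 30 min, room temperature.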

[11] = qHTS assay to identify small molecule agonists of the NFkB signaling pathway (AID 1159509; active = well fitted curve in the direction sought with a large enough effect in the signal ratio in the repeat runs, not every such curve was filed as active; the % refers to the signal ratio)
Procedure, shortened: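 ME-180 NFkB-bla, 2,000 cells/well, overnight plating; cpd pinned in DMSO, 5 h 37 C; B/G FRET substrate 1.5 h RT; ex 405, em 460/530 nm.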

[12] = qHTS assay to identify small molecule agonists of the NFkB signaling pathway - cell viability counter screen (AID 1159515; calls by dose curve; also: series mostly up to about 61 µM; % is scaled to controls: 0 for no effect and ±100 for the full control effect; nearly all actives have a fitted effect of over 55% in size)
Procedure, shortened: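 NFkB-bla ME-180 cells, 2,000/well, were plated overnight at 37 C, 5% CO2, then exposed to compounds in DMSO for 5 hr. After the bla FRET read, CellTiter-Glo was added to the same wells; luminescence was read after 30 min at room temperature.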

[13] = qHTS assay to identify small molecule agonists of the endoplasmic reticulum stress response signaling pathway (AID 1159516; active = well fitted activation curve with a large enough effect in the signal ratio in the repeat runs, not every such curve was filed as active; the % refers to the signal ratio; also: % is scaled to controls: 0 for no effect and ±100 for the full control effect)
Procedure, shortened: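 CellSensor ESRE-bla HeLa cells, carrying a beta-lactamase reporter driven by the ER stress response element, were plated overnight and exposed to compounds for 5 hr at 37 C. Reporter activity was read as FRET substrate fluorescence after 2 hr at room temperature.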

[14] = qHTS assay to identify small molecule agonists of the endoplasmic reticulum stress response signaling pathway - cell viability counter screen (AID 1159517; calls by dose curve)
Procedure, shortened: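 HeLa cells carrying an ESRE-driven beta-lactamase reporter receive compound for 5 hr at 37 C. Cell viability is then gauged with CellTiter-Glo by luminescence, 30 min at room temperature.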

[15] = qHTS assay to identify small molecule antagonists of the retinoid-related orphan receptor gamma (ROR-gamma) signaling pathway - cell viability counter screen (AID 1159520)
Procedure, shortened: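 Cytotoxicity was read from cellular ATP (CellTiter-Glo luminescence) after 16 hr at 37 C with 1 uM doxycycline induction. The inducer was added 2 hr after compound transfer to Tet-on ROR gamma CHO cells.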

[16] = target: Nuclear receptor ROR-gamma (Homo sapiens) (UniProt P51449); test: qHTS assay to identify small molecule antagonists of the retinoid-related orphan receptor gamma (ROR-gamma) signaling pathway (AID 1159521)
Procedure, shortened: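 Luminescence readout (ONE-Glo, 30 min RT) after 16 h doxycycline induction; loss of signal scored as antagonism. CHO cells with TET-inducible RORγ and RORE-LUC reporter; compounds added 2 h before 1 uM final doxycycline.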

[17] = qHTS assay to identify small molecule agonists of the AP-1 signaling pathway - cell viability counter screen (AID 1159525; calls by dose curve; also: nearly all actives have a fitted effect of over 55% in size)
Procedure, shortened: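 Luminescent ATP readout (Cell Titer Glo, 30 min RT), normalised to DMSO and tetra n-octyl ammonium bromide controls. Cells were ME-180 AP-1-bla in 0.5% dialyzed FBS Opti-MEM, with a 5 h, 37 °C compound exposure.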

[18] = qHTS assay to identify small molecule agonists of the AP-1 signaling pathway (AID 1159526; calls by dose curve; also: % is scaled to controls: 0 for no effect and ±100 for the full control effect)
[19] = target: Vitamin D3 receptor (Homo sapiens) (UniProt P11473); test: qHTS assay to identify small molecule agonists of the vitamin D receptor (VDR) signaling pathway (AID 743222; calls by dose curve; also: % is scaled to controls: 0 for no effect and ±100 for the full control effect)
Sequence of Vitamin D3 receptor (Homo sapiens) (P11473 whole entry, looked up): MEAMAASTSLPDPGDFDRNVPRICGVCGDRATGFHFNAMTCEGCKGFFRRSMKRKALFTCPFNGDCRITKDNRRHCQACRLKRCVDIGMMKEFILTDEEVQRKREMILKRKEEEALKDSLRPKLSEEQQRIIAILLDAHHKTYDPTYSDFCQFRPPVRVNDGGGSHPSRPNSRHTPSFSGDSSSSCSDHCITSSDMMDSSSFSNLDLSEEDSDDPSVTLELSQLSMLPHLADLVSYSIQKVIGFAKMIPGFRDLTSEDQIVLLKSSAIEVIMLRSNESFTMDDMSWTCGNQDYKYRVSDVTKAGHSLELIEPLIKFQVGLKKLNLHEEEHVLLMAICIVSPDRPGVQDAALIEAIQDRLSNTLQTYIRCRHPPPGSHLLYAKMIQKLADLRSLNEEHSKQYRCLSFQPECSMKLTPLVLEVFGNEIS
Procedure, shortened: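 VDR-bla cells were plated 4 h at 37C/5% CO2, then exposed to compounds in DMSO for 16 h. After LiveBLAzer B/G FRET substrate addition and 2 h at room temperature, beta-lactamase reporter fluorescence was read.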

[20] = target: Vitamin D3 receptor (Homo sapiens) (UniProt P11473); test: qHTS assay to identify small molecule antagonists of the vitamin D receptor (VDR) signaling pathway (AID 743223; active = well fitted inhibition curve with a large enough effect in the signal ratio in the repeat runs, not every such curve was filed as active; the % refers to the signal ratio; also: % is scaled to controls: 0 for no effect and ±100 for the full control effect)
Procedure, shortened: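 Beta-lactamase reporter read-out: FRET substrate fluorescence after 2 h at room temperature, following 16 h exposure of VDR-bla cells to test compound plus 3 nM (final) 1alpha,25-dihydroxyvitamin D3 agonist at 37C.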

O=P(O)(O)OCC(O)CO (stereo unspecified)
inactive: outcome [1] | outcome [2] | outcome [3] | outcome [4] | outcome [5] | Potency [6] | outcome [7] | outcome [8] | outcome [9] | outcome [10] | outcome [11] | outcome [12] | outcome [13] | outcome [14] | outcome [15] | outcome [16] | outcome [17] | outcome [18]

CC1=CC[C@H](CC=O)C1(C)C
inactive: outcome [1] | outcome [2] | outcome [3] | outcome [4] | outcome [5] | Potency [6] | outcome [7] | outcome [19] | outcome [20] | outcome [9] | outcome [10] | outcome [11] | outcome [12] | outcome [13] | outcome [14] | outcome [15] | outcome [16] | outcome [17] | outcome [18]

Nc1ccc(/C=C/c2ccc(N)cc2S(=O)(=O)O)c(S(=O)(=O)O)c1
inactive: activity change, negative = cytotoxicity [1] 4.06% [at 0.55 µM] | activation [2] -0.496% [at 0.55 µM] | viability change, negative = cytotoxic [3] -6.12% [at 0.575 µM] | ratio activity, negative = inhibition [4] -1.73% [at 0.575 µM] | activity change, negative = inhibition [5] 3.76% [at 0.55 µM] | viability change, negative = cytotoxic [6] 14.9% [at 0.55 µM] | activation [7] 1.54% [at 0.55 µM] | activity change, negative = cytotoxicity [8] 5.38% [at 0.55 µM] | activation [19] 1.93% [at 0.554 µM] | activity change, negative = inhibition [20] 0.787% [at 0.628 µM] | activity change, negative = cytotoxicity [9] 8.54% [at 0.55 µM] | viability change, negative = cytotoxic [10] 9.91% [at 0.628 µM] | activation [11] 0.561% [at 0.628 µM] | activity, negative = cytotoxic [12] 1.66% [at 0.628 µM] | activation [13] 0% [at 0.628 µM] | activity change, negative = cytotoxicity [14] 9.94% [at 0.628 µM] | activity, negative = cytotoxicity [15] -1.32% [at 0.349 µM] | activity change, negative = inhibition [16] 35.7% [at 0.35 µM] | viability change, negative = cytotoxic [17] 6.31% [at 0.29 µM] | activation [18] -7.74% [at 0.29 µM]

CCOC(=O)CC#N
inactive: outcome [1] | outcome [2] | outcome [3] | outcome [4] | outcome [5] | outcome [7] | outcome [8] | outcome [10] | outcome [11] | outcome [12] | outcome [13] | outcome [14] | outcome [15] | outcome [16] | outcome [17] | outcome [18]

O=C1OC(=O)c2ccccc21
inactive: outcome [1] | outcome [2] | outcome [3] | outcome [4] | outcome [5] | outcome [7] | outcome [8] | outcome [19] | outcome [20] | outcome [11] | outcome [12] | outcome [13] | outcome [14] | outcome [15] | outcome [16] | outcome [17] | outcome [18]

C=COCCOCCOC=C
inactive: outcome [1] | outcome [2] | outcome [3] | outcome [4] | outcome [5] | Potency [6] | outcome [7] | outcome [8] | outcome [19] | outcome [9] | outcome [10] | outcome [11] | outcome [12] | outcome [13] | outcome [14] | outcome [15] | outcome [16] | outcome [17] | outcome [18]

Nc1ccc(S(=O)(=O)Nc2ccccn2)cc1
inactive: outcome [1] | outcome [2] | outcome [3] | outcome [4] | outcome [5] | Potency [6] | outcome [7] | outcome [8] | outcome [19] | outcome [10] | outcome [11] | outcome [12] | outcome [13] | outcome [14] | outcome [15] | outcome [16] | outcome [17] | outcome [18]

O=c1cc(O)c(Cl)c[nH]1
inactive: outcome [1] | outcome [2] | outcome [3] | outcome [4] | outcome [5] | outcome [7] | outcome [8] | outcome [19] | outcome [20] | outcome [9] | outcome [10] | outcome [11] | outcome [12] | outcome [13] | outcome [14] | outcome [15] | outcome [16] | outcome [17] | outcome [18]

— PubChem BioAssay (Tox21)
